Reference: PubChem BioAssay (NCI)
Compounds without any hit were thinned out: in the full panel of roughly 83,000, 20% have a hit.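 Results are percent growth after 48 hours of single-concentration exposure. 100 means growth as in untreated cells, lower positive values show inhibition; negative values down to -100 show cell death.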 Unmarked numbers belong to inactive results. The source made the active and inactive calls. Rule for the calls: active = growth percent below 10; inactive = the rest.

Assays:
Experiment in all cases: NCI-60 one-dose screen, 48 h (100 = growth as untreated, 0 = no growth, -100 = all killed)
Settings in all cases: 10 µM unless noted
NCI-H23 lung = tested on: NCI-H23 lung
NCI-H226 lung = tested on: NCI-H226 lung
NCI-H322M lung = tested on: NCI-H322M lung
HOP-62 NSCLC = tested on: HOP-62 NSCLC
NCI-H460 lung = tested on: NCI-H460 lung
HOP-92 NSCLC = tested on: HOP-92 NSCLC
NCI-H522 lung = tested on: NCI-H522 lung
A549/ATCC NSCLC = tested on: A549/ATCC NSCLC
786-0 renal = tested on: 786-0 renal
COLO 205 colon = tested on: COLO 205 colon
DU-145 prostate = tested on: DU-145 prostate
MALME-3M melanoma = tested on: MALME-3M melanoma
MDA-MB-231 breast = tested on: MDA-MB-231 breast
RXF 393 renal = tested on: RXF 393 renal
SF-268 CNS = tested on: SF-268 CNS
SF-295 CNS = tested on: SF-295 CNS
SF-539 CNS = tested on: SF-539 CNS
UACC-257 melanoma = tested on: UACC-257 melanoma
M14 melanoma = tested on: M14 melanoma

| Compound | growth (NCI-H23 lung) | growth (NCI-H226 lung) | growth (NCI-H322M lung) | growth (HOP-62 NSCLC) | growth (NCI-H460 lung) | growth (HOP-92 NSCLC) | growth (NCI-H522 lung) | growth (A549/ATCC NSCLC) | growth (786-0 renal) | growth (COLO 205 colon) | growth (DU-145 prostate) | growth (MALME-3M melanoma) | growth (MDA-MB-231 breast) | growth (RXF 393 renal) | growth (SF-268 CNS) | growth (SF-295 CNS) | growth (SF-539 CNS) | growth (UACC-257 melanoma) | growth (M14 melanoma) |
| --- | --- | --- | --- | --- | --- | --- | --- | --- | --- | --- | --- | --- | --- | --- | --- | --- | --- | --- | --- |
| CCOC(=O)c1cc(C(=O)c2ccc(O)c(O)c2)n2ccc(-c3ccn4c(C(=O)c5ccc(O)c(O)c5)cc(C(=O)OCC)c4c3)cc12 | 96.7% | 107% | 94.3% | 99.7% | 101% | 45.7% | 82.7% | 92.3% | 87% | 102% | 93.8% | 105% | 52.6% | 86.5% | 88.5% | 102% | 92.5% | 100% | 93.2% |
| CCOC(=O)c1c(C(=O)OCC)c2cc(-c3ccn4c(C(=O)c5ccccc5)c(C(=O)OCC)c(C(=O)OCC)c4c3)ccn2c1C(=O)c1ccccc1 | 88.8% | 93.1% | 99.9% | 97.4% | 98.3% | 52.4% | 75.6% | 91.5% | 98.4% | 109% | 100% | 87.3% | 82.8% | 96.7% | 85% | 106% | 89.9% | 95.1% | 101% |
| N#Cc1nnn(-c2ccc(S(N)(=O)=O)cc2)c1NCC(=O)c1ccccc1 | 98% | 88.2% | 91.2% | 91.7% | 101% | 86.6% | 83.9% | 93.3% | 102% | 104% | 106% | 96.4% | 95.1% | 113% | 93.6% | 100% | 116% | 88.4% | 97.5% |
| COc1ccc(-c2nnc(SCC(=O)c3ccc(Cl)cc3)o2)cc1 | 93.9% | 103% | 108% | 95.7% | 110% | 105% | 76.3% | 92% | 96.9% | 112% | 108% | 106% | 98.7% | 113% | 101% | 101% | 95.6% | 107% | 106% |
| CSc1ccc(SC2c3ccc(C)cc3Oc3nc(N)c(C#N)c(N)c32)cc1 (centres undefined) | -74.2% (active) | -88.7% (active) | -20.9% (active) | -27.8% (active) | -72.5% (active) | -67.6% (active) | -91.1% (active) | 0.603% (active) | -96.6% (active) | -76.7% (active) | -88.7% (active) | -94% (active) | -90.5% (active) | -70.2% (active) | -26.1% (active) | 15.3% | -86.7% (active) | -76.3% (active) | -81.6% (active) |
| COc1cc(/C=C/C(=O)c2cccnc2Nc2ccc(F)cc2)cc(OC)c1OC | 40.2% | 43% | 103% | 43.6% | 22.5% | 37.7% | 29.7% | 32.9% | 70.3% | 83.9% | 0.388% (active) | 94.2% | 37.9% | 22.6% | 21.6% | 57.6% | 56.1% | 31.9% | 70% |
| COc1cc2c(cc1O)CC[C@@H]1[C@@H]2CC[C@]2(C)[C@@H](OCCCN(C)C)CC[C@@H]12 | -30% (active) | 9.47% (active) | -22.3% (active) | -57.8% (active) | -61.4% (active) | -18.2% (active) | -90.8% (active) | -33.7% (active) | -83.8% (active) | -71% (active) | -10.3% (active) | -76.1% (active) | -70.2% (active) | -88.3% (active) | -24.3% (active) | -79.8% (active) | -85% (active) | -77.4% (active) | -78.8% (active) |
| Cc1cc(N2CCCC2)nc(NC2CCCC(Nc3ccnc4cc(Cl)ccc34)C2)n1 (centres undefined) | -41.4% (active) | -56.2% (active) | -42.6% (active) | -84.4% (active) | -66.3% (active) | -82.7% (active) | -76.3% (active) | -88.6% (active) | -91.1% (active) | -90.7% (active) | -21.8% (active) | -80.4% (active) | -77% (active) | -84.5% (active) | -36.7% (active) | -80.8% (active) | -92.5% (active) | -84.3% (active) | -83.6% (active) |
| CC1=C(O)C(=O)C(C(C#N)(C#N)C(C#N)C#N)C1 (centres undefined) | 92.4% | 96.4% | 85.8% | 108% | 102% | 112% | 85.8% | 101% | 106% | 105% | 94.7% | 113% | 124% | 110% | 84.4% | 101% | 104% | 105% | 101% |
| CCCCCC(=O)Oc1ccc(/C(=C(\C)c2ccc(OC)cc2)c2ccc(OCCN3CCCCC3)cc2)cc1 | 67.1% | 98.7% | 78.2% | 63.1% | 51.6% | 81.7% | 74.6% | 53.2% | 46.8% | -32.6% (active) | 79.8% | 64.3% | 66.1% | 70.2% | 71.1% | 38.9% | 40.8% | 8.72% (active) | -39.2% (active) |
| O=C(Cc1ccc(/C=C/C(=O)c2ncc[nH]2)cc1)Nc1ccc(F)cc1 | 24.2% | 61.3% | 33.3% | 20.5% | 1.46% (active) | 69.7% | 22.2% | 25.6% | 23.7% | 20.5% | 15.9% | 96.6% | 22.6% | 19.3% | 27.7% | 33.1% | -21.7% (active) | 92.1% | 54.9% |
| CCN(CC)c1ccc2c(c1)Oc1nc(N)c(C#N)c(N)c1C2Sc1ccc(SC)cc1 (centres undefined) | -22.7% (active) | -46.9% (active) | -15.1% (active) | -25.3% (active) | -15.3% (active) | -12.5% (active) | -50.8% (active) | -2.37% (active) | -39.1% (active) | -73.6% (active) | -48% (active) | -15.9% (active) | -39.3% (active) | -67.6% (active) | 4.56% (active) | -54.2% (active) | -71.8% (active) | 55.6% | -42.3% (active) |
| C/C1=C\CC[C@@]2(C)O[C@H]2[C@H]2OC(=O)C(CN3CCN(CC4C(=O)O[C@H]5[C@H]4CC/C(C)=C/CC[C@@]4(C)O[C@@H]54)CC3)[C@@H]2CC1 (some centres undefined) | 98.5% | 99.2% | 99.3% | 107% | 107% | 100% | 33.4% | 93.5% | 109% | 98.2% | 60.6% | 101% | 87.1% | 94.6% | 104% | 103% | 90.5% | 83.5% | 93.1% |
| O=C(CCCCC(=O)N/N=C\c1ccccc1O)N/N=C\c1ccccc1O | 58.4% | 52.9% | 27.5% | 39.1% | 12.2% | 64.4% | 46.4% | 48.9% | 19.6% | 35.4% | 45.1% | 32.6% | 50% | 43.4% | 40% | 37.9% | 19% | 26% | 20.9% |
| Clc1ccc2c(NCCNc3nc(N4CCCCC4)nc4ccccc34)ccnc2c1 | 54.3% | -8.68% (active) | 0.0479% (active) | -18.2% (active) | -39.4% (active) | -16% (active) | -21.8% (active) | 0.13% (active) | -36.9% (active) | -84.6% (active) | 26.4% | -79.8% (active) | -85% (active) | -40.2% (active) | 2.98% (active) | -81.3% (active) | -83.6% (active) | -70.2% (active) | -79.7% (active) |
| CN1CCN(c2nc(NCCCNc3ccnc4cc(Cl)ccc34)c3ccccc3n2)CC1 | 72.5% | 70% | 64.3% | 49% | 28.5% | 68.4% | 20.2% | 29.2% | 74.6% | -6.18% (active) | 59.8% | -66.3% (active) | -8.42% (active) | 43.3% | 66.2% | 62.5% | -71% (active) | 17.7% | -85.6% (active) |
